Test systems include HCT-15 colon; HT29 colon; SNB-19 CNS; U251 CNS; PC-3 prostate; SK-MEL-5 melanoma; LOX IMVI melanoma; SK-MEL-28 melanoma; SK-MEL-2 melanoma; EKVX NSCLC; SN12C renal; UO-31 renal; TK-10 renal; ACHN renal; CAKI-1 renal; CCRF-CEM leukemia; MOLT-4 leukemia; UACC-62 melanoma; A498 renal.
Common to all, as to test: NCI-60 one-dose screen, 48 h (100 = growth as untreated, 0 = no growth, -100 = all killed)
Common to all, as to details: 10 µM unless noted

Compounds without any hit were thinned out: in the full panel of roughly 83,000, 20% have a hit.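 The endpoint reported here, percent growth, reads 100 for growth as untreated, 0 for no net growth and -100 for all cells dead.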 Values without a mark were called inactive. The source made the active and inactive calls. How the source made its calls: active means growth percent below 10; inactive means the rest.

With `CC(=[N-])N1CCC[C@@H](Nc2c3ccccc3nc3ccccc23)C1.[Cl][Pt].[NH-]CCC[NH-]`, the growth in the assay on HCT-15 colon was 48.2%; in the assay with HT29 colon, 1.38% (active); with SNB-19 CNS it was 53.3%; in the assay on U251 CNS, 44.3%; in the assay with PC-3 prostate, 70.6%; in the assay on SK-MEL-5 melanoma, -84.4% (active). The growth was 27.9% in the assay with LOX IMVI melanoma; 2.14% (active) in the assay with SK-MEL-28 melanoma; 52.4% with SK-MEL-2 melanoma; 52.3% in the assay with EKVX NSCLC; 5.71% (active) in the assay on SN12C renal; 27.4% in the assay with UO-31 renal. The growth with TK-10 renal was 1.35% (active); with ACHN renal, -22.2% (active); in the assay with CAKI-1 renal it was 15.5%; in the assay with CCRF-CEM leukemia it was 35.4%; with MOLT-4 leukemia, 14.6%.

For `Nc1c(C(=O)c2ccc(Cl)s2)sc2nc3c(cc12)CCCC3`, the growth in the assay with HCT-15 colon is 107%; in the assay with HT29 colon it was 94.2%; in the assay with SNB-19 CNS, 105%; in the assay on U251 CNS, 97.8%; in the assay with PC-3 prostate, 88.4%; in the assay with SK-MEL-5 melanoma, 96.8%. The growth in the assay on UACC-62 melanoma was 106%; in the assay with LOX IMVI melanoma it was 96.8%; with SK-MEL-28 melanoma it was 119%; in the assay on SK-MEL-2 melanoma it was 105%; with SN12C renal, 94.4%; in the assay on UO-31 renal, 81.2%. The growth in the assay with TK-10 renal is 151%; in the assay on ACHN renal, 112%; in the assay with CAKI-1 renal, 87%; with A498 renal, 72%; with MOLT-4 leukemia, 99.5%.

Consider `COc1cc(NC(=O)c2cccc(-c3cc(=O)c4c(O)c(OC)c(OC)cc4o3)c2)cc(OC)c1OC`, for which the growth was 59.9% in the assay with HCT-15 colon; 62.8% in the assay on HT29 colon; 50% in the assay with SNB-19 CNS; 44.8% in the assay on U251 CNS; 49.8% in the assay with PC-3 prostate; 39.2% with SK-MEL-5 melanoma. In addition, the growth was 49.4% in the assay with UACC-62 melanoma; 33% with LOX IMVI melanoma; 77.4% with SK-MEL-28 melanoma; 69.6% with SK-MEL-2 melanoma; 63% with SN12C renal; 34.3% in the assay on UO-31 renal. Also, the growth was 74.8% with TK-10 renal; 16.3% in the assay on ACHN renal; 62.5% with CAKI-1 renal; 80.1% in the assay with A498 renal; 58.1% in the assay with CCRF-CEM leukemia; 72.8% in the assay with MOLT-4 leukemia.

`O=C(Nc1ccccc1Cl)OCCN1CCOCC1`: the growth with HCT-15 colon was 102%; in the assay on HT29 colon it was 75.9%; with SNB-19 CNS, 103%; in the assay on U251 CNS, 103%; in the assay with PC-3 prostate, 77.5%; in the assay with SK-MEL-5 melanoma, 108%. The growth was 101% with UACC-62 melanoma; 102% in the assay on LOX IMVI melanoma; 110% in the assay on SK-MEL-28 melanoma; 96.7% in the assay on SK-MEL-2 melanoma; 104% with EKVX NSCLC; 92.4% in the assay on UO-31 renal. Further, the growth in the assay with TK-10 renal was 92.8%; in the assay with A498 renal it was 129%; in the assay with CCRF-CEM leukemia, 86%; with MOLT-4 leukemia it was 92.3%.

With `COC(=O)Nc1nc2ccc(C(=O)C3CC3)cc2[nH]1`, the growth is -1.31% (active) with HCT-15 colon; 1.32% (active) in the assay on HT29 colon; 13.5% in the assay on SNB-19 CNS; 12.8% in the assay with U251 CNS; 14.7% in the assay on PC-3 prostate; 8.13% (active) in the assay with SK-MEL-5 melanoma. Further, the growth was 30.3% in the assay with UACC-62 melanoma; 34.7% in the assay with LOX IMVI melanoma; 49% in the assay on SK-MEL-28 melanoma; 27.9% in the assay on SK-MEL-2 melanoma; 32.7% with EKVX NSCLC; 6.33% (active) with UO-31 renal. Moreover, the growth in the assay with TK-10 renal was 35.5%; with ACHN renal, 37.1%; in the assay with CAKI-1 renal it was 27.1%; with A498 renal, 6.47% (active); in the assay with CCRF-CEM leukemia, -22.3% (active); in the assay with MOLT-4 leukemia, -16% (active).

Take `O=[N+]([O-])c1ccccc1C(O)Cc1ccc2ccccc2n1` (stereo unspecified): the growth in the assay with HCT-15 colon is 105%; in the assay on HT29 colon, 112%; in the assay with SNB-19 CNS, 101%; in the assay with U251 CNS, 96.9%; with PC-3 prostate, 95.5%; with SK-MEL-5 melanoma it was 89.9%. For the same compound, the growth in the assay with UACC-62 melanoma was 82.6%; in the assay on LOX IMVI melanoma, 93%; with SK-MEL-28 melanoma it was 92.9%; with SK-MEL-2 melanoma, 108%; in the assay on EKVX NSCLC, 83.8%; with SN12C renal, 95.2%. Moreover, the growth with UO-31 renal is 66.6%; in the assay with TK-10 renal it was 148%; with ACHN renal, 85.9%; in the assay on CAKI-1 renal, 88%; in the assay on A498 renal it was 68%; in the assay on CCRF-CEM leukemia it was -50.2% (active). For the same compound, in the assay with MOLT-4 leukemia, the growth is -6.33% (active).

In the case of `COc1ccc(-c2nc3sccn3c2/C=C/C(=O)c2c[nH]c3ccccc23)cc1`, the growth with HCT-15 colon was 60.5%; in the assay on HT29 colon it was 79.7%; in the assay on SNB-19 CNS, 92.2%; in the assay on U251 CNS, 46.2%; with SK-MEL-5 melanoma it was 58.8%; in the assay with UACC-62 melanoma it was 76.1%. For the same compound, the growth in the assay with LOX IMVI melanoma is 37.5%; with SK-MEL-28 melanoma it was 76.7%; with SK-MEL-2 melanoma, 90.9%; with EKVX NSCLC, 58.3%; in the assay with SN12C renal it was 71.7%; with UO-31 renal, 82.7%. Further, the growth with TK-10 renal was 73%; in the assay on ACHN renal, 40.6%; in the assay with CAKI-1 renal, 49.6%; in the assay with A498 renal, 68.2%; in the assay on CCRF-CEM leukemia, 90.9%; in the assay with MOLT-4 leukemia, -5.59% (active).

On to `NC(N)=N/N=C(/c1ccccc1)c1ccccc1F`, for which the growth was 22% with HCT-15 colon; 8.59% (active) with HT29 colon; 30.9% with SNB-19 CNS; 24.2% with U251 CNS; 14.1% with PC-3 prostate; 15.8% in the assay with SK-MEL-5 melanoma. In addition, the growth with UACC-62 melanoma is 20.2%; in the assay on LOX IMVI melanoma, 46.3%; in the assay with SK-MEL-28 melanoma, 63.4%; in the assay on SK-MEL-2 melanoma it was 70.5%; in the assay on EKVX NSCLC, 60%; with SN12C renal, 37.1%. Further, the growth in the assay on UO-31 renal was 44%; in the assay with ACHN renal, 41%; in the assay with CAKI-1 renal, 35.7%; in the assay with A498 renal it was 44.9%; with CCRF-CEM leukemia, -2.22% (active); in the assay on MOLT-4 leukemia it was 22.4%.

Consider `CSc1ncc(C)c(Nc2ccc(Cl)cc2)n1`, for which the growth in the assay with HCT-15 colon was 99.3%; with HT29 colon it was 96.4%; in the assay with SNB-19 CNS it was 105%; in the assay on U251 CNS, 93%; in the assay with PC-3 prostate, 87.6%; in the assay on SK-MEL-5 melanoma it was 110%. Moreover, the growth with UACC-62 melanoma is 99.4%; in the assay with LOX IMVI melanoma, 107%; with SK-MEL-28 melanoma, 114%; in the assay with SK-MEL-2 melanoma, 103%; with EKVX NSCLC it was 77.4%; in the assay on SN12C renal, 102%. For the same compound, the growth with UO-31 renal was 76.4%; with TK-10 renal, 95.6%; with ACHN renal it was 103%; in the assay on CAKI-1 renal, 91%; in the assay with A498 renal, 88.5%; with CCRF-CEM leukemia, 96.5%. Moreover, the growth in the assay with MOLT-4 leukemia was 82.5%.

`Clc1ccc(/C=C/c2nc(Nc3ccc(Cl)cc3)c3ccccc3n2)cc1`: the growth with HCT-15 colon was 99%; in the assay with HT29 colon, 112%; in the assay with SNB-19 CNS, 100%; in the assay with U251 CNS, 100%; with PC-3 prostate it was 99.2%; with SK-MEL-5 melanoma, 96.9%. Further, the growth is 93.2% with UACC-62 melanoma; 97.1% with LOX IMVI melanoma; 117% in the assay on SK-MEL-28 melanoma; 106% in the assay on SK-MEL-2 melanoma; 90.5% in the assay on EKVX NSCLC; 103% in the assay with SN12C renal. In addition, the growth in the assay with UO-31 renal was 70%; in the assay on TK-10 renal, 121%; in the assay with ACHN renal, 105%; in the assay on CAKI-1 renal, 90.1%; in the assay with A498 renal it was 94.9%; with CCRF-CEM leukemia, 102%. Besides, in the assay on MOLT-4 leukemia, the growth was 98.2%.

In the case of `COc1ccc2cc(-c3ccc(C(=O)NN)c(C)n3)ccc2c1`, the growth with HCT-15 colon was 99%; with HT29 colon, 95%; in the assay with SNB-19 CNS it was 96.6%; in the assay on U251 CNS it was 98.9%; in the assay with PC-3 prostate, 93.3%; with SK-MEL-5 melanoma, 102%. Also, the growth in the assay with UACC-62 melanoma was 82.1%; in the assay on LOX IMVI melanoma, 88.2%; in the assay on SK-MEL-28 melanoma, 93.7%; in the assay on SK-MEL-2 melanoma it was 102%; in the assay on EKVX NSCLC, 99.5%; in the assay on SN12C renal, 96.6%. Further, the growth in the assay on UO-31 renal is 83.5%; with TK-10 renal, 95.6%; in the assay with ACHN renal, 103%; with CAKI-1 renal, 103%; in the assay with A498 renal it was 90.7%; in the assay with CCRF-CEM leukemia, 91.3%. Further, in the assay with MOLT-4 leukemia, the growth was 74%.

As to `CCOC(=O)c1sc2ccc(NCc3nc[nH]c3C)cc2c1NC(=O)c1cc(OC)c(OC)c(OC)c1`, the growth was 92.7% in the assay with HCT-15 colon; 88.9% in the assay on HT29 colon; 93% in the assay with SNB-19 CNS; 92.3% with U251 CNS; 85% in the assay with PC-3 prostate; 96.9% with SK-MEL-5 melanoma. For the same compound, the growth with UACC-62 melanoma is 92.9%; in the assay on LOX IMVI melanoma, 67.9%; in the assay on SK-MEL-28 melanoma, 83%; with SK-MEL-2 melanoma it was 84.1%; with SN12C renal it was 87.5%; with UO-31 renal, 70.4%. The growth was 150% in the assay with TK-10 renal; 65.1% with ACHN renal; 96% in the assay on CAKI-1 renal; 101% in the assay on A498 renal; 52.2% in the assay on CCRF-CEM leukemia; 88.2% with MOLT-4 leukemia.

The values are drawn from PubChem BioAssay (NCI).
